According to PMC12215968:

Molecular target: CCT7 (UniProt Q99832)
Assay: cross-linking mass spectrometry
Conditions: TSTO, in cells

CCT7, sequence (Q99832 whole entry): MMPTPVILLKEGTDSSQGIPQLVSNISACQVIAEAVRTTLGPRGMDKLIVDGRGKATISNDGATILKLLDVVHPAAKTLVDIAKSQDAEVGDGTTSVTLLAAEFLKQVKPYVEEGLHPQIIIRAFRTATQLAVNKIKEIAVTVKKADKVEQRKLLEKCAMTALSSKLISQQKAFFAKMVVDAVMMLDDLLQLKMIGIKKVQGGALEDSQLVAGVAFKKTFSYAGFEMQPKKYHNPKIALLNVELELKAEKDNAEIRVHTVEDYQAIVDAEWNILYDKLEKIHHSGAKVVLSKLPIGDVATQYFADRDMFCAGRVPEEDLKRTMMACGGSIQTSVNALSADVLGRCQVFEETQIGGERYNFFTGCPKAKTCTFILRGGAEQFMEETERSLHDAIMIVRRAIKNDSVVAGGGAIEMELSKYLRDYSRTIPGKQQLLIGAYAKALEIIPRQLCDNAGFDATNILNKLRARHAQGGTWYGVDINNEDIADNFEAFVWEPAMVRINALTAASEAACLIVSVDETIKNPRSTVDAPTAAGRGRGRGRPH
CCT2, P78371, sequence (P78371 whole entry): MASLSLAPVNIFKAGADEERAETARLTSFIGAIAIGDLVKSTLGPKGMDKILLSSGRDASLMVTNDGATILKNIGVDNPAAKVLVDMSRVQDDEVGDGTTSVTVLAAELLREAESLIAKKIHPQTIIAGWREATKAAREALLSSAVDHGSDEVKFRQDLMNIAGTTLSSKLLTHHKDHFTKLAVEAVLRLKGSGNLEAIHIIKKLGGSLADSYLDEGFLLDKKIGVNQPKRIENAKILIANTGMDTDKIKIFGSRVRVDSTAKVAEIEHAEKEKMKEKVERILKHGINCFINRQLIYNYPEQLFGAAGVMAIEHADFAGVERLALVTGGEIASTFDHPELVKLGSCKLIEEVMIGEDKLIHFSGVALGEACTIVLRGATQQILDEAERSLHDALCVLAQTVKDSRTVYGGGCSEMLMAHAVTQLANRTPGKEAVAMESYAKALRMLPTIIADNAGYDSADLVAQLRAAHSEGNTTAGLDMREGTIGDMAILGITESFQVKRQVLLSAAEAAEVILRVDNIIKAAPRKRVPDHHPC
VBP1, P61758, sequence (P61758 whole entry): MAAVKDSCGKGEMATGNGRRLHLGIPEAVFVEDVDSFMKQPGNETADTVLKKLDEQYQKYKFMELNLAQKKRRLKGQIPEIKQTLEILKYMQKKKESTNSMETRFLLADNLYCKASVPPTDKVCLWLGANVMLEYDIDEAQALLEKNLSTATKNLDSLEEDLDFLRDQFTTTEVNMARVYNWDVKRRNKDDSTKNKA
CCT5, P48643, sequence (P48643 whole entry): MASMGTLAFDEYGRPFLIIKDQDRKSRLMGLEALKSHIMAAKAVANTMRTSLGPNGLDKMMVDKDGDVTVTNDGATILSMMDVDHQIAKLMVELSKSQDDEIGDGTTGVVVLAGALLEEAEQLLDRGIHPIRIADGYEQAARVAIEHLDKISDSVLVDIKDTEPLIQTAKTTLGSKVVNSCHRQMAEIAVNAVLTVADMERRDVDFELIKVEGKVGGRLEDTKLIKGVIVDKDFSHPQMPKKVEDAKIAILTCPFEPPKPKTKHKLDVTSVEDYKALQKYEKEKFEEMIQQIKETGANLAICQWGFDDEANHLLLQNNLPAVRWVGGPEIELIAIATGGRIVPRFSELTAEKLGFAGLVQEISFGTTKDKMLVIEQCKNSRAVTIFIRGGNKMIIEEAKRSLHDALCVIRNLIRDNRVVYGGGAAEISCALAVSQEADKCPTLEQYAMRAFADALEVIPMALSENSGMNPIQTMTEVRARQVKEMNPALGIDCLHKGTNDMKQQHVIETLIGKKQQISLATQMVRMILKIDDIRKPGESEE
CCT8, P50990, sequence (P50990 whole entry): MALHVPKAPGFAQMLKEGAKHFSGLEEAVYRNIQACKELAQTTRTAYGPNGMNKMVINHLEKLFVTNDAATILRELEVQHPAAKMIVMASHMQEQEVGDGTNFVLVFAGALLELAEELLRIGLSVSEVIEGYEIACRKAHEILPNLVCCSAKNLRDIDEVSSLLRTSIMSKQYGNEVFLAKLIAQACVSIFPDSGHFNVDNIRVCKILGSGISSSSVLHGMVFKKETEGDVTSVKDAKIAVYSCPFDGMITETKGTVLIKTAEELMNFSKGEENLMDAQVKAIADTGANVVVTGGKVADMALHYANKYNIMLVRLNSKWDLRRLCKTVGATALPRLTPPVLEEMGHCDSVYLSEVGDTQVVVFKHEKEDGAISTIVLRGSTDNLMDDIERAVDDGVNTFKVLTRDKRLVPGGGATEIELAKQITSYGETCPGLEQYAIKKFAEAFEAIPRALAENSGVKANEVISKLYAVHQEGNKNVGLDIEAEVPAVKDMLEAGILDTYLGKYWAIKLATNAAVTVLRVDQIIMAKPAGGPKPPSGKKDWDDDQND

Row | Substance | cross-linked residues
1 | CCT8, P50990 | K270 - K280
2 | VBP1, P61758 | K189 - K292
3 | CCT5, P48643 | K232 - K250
4 | CCT2, P78371 | K248 - K250
